In PubChem BioAssay (NCATS):
Records with an inconclusive call do not appear. A call without a number means that no potency is given here. Values without a mark were called inactive. The source made the active and inactive calls. Calls follow the shape of the dose curve; as a rule, active = well fitted cell-killing curve with a large enough effect; inconclusive = small, poorly fitted or top-dose-only effect, or effect the other way; inactive = no such curve, though single readings can be large or run the other way.

What was measured:
[1] = Viability qHTS for spleen associated tyrosine kinase inhibitor (SYKi) naive MV4-11 cells (AID 1963823); also: nearly all actives have a fitted effect of over 40% in size
Outline: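 Viability of MV4-11 AML cells lacking prior SYK inhibitor exposure is scored by CellTiter-Glo luminescence following 72 hr compound incubation at 37 C, 5% CO2, seeded at 500 cells per well.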

[2] = Viability qHTS for spleen associated tyrosine kinase inhibitor (SYKi) drug resistant MV4-11 cells (AID 1963824); also: nearly all actives have a fitted effect of over 35% in size
Outline: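 SYK-inhibitor-resistant MV4-11 AML cells were seeded at 500 per well onto compound and cultured 72 hours (37 °C, 5% CO2). CellTiter-Glo was then added, and after 10 min at room temperature, luminescence gave viability.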
Potency is read from the fitted curve at half-maximal effect.

Compound	Potency [1]	Potency [2]	viability (% of control) [1]	viability, % of control [2]
C=CC(C)(C)C12C=C(OC)C(=O)N3C(C(C)C)C(=O)NC31N(OC)c1ccccc12 (configuration not stated)	inactive	7.09 µM (active)		
CC(C)C(C(=O)N(C)C(C)C(N)=O)N(C)C(=O)C1CCCN1C(=O)/C=C/C=C/C(O)C(C)O (configuration not stated)	inactive	inactive		
CC1(C)CC[C@]2(C(=O)O[C@@H]3O[C@H](CO)[C@@H](O)[C@H](O)[C@H]3O)CC[C@]3(C)C(=CCC4[C@@]5(C)C[C@H](O)[C@H](O[C@@H]6OC[C@@H](O)[C@H](O)[C@H]6O)[C@@](C)(CO)C5CC[C@]43C)C2C1 (some centres not stated)			96.5% [at 9.25 µM]	109% [at 9.25 µM]
Cc1cc2c(F)c(Oc3ncnn4cc(OCC(C)OC(=O)C(C)N)c(C)c34)ccc2[nH]1 (configuration not stated)	10.3 µM (active)	8.2 µM (active)		
C[C@@H]1O[C@@H](O[C@H]2[C@H](O[C@H]3[C@H](O[C@H]4CC[C@@]5(C)C(CC[C@]6(C)C5CC=C5[C@@H]7CC(C)(C)C[C@@H](O)[C@]7(C)CC[C@]56C)[C@@]4(C)CO)O[C@H](C(=O)O)[C@@H](O)[C@@H]3O)OC[C@H](O)[C@@H]2O)[C@H](O)[C@H](O)[C@H]1O (some centres not stated)			76.2% [at 9.25 µM]	84.4% [at 9.25 µM]
C[C@@H]1O[C@@H](O[C@H]2[C@H](O)[C@@H](O[C@@H]3O[C@H](CO)[C@H](O)[C@H](O)[C@H]3O)[C@H](O[C@H]3CC[C@@]4(C)C(CC[C@]5(C)C4CC=C4[C@@H]6CC(C)(C)CC[C@]6(C(=O)O[C@@H]6O[C@H](CO)[C@@H](O)[C@H](O)[C@H]6O)CC[C@]45C)C3(C)C)O[C@@H]2C(=O)O)[C@H](O)[C@H](O)[C@H]1O (some centres not stated)			82.7% [at 9.25 µM]	90.8% [at 9.25 µM]
Cc1ccc2c(c1)C=Cc1cc(C)ccc1C2c1cn(Cc2ccc(C(=O)Nc3nn[nH]n3)o2)c(=O)[nH]c1=S	inactive	inactive		
CC1=CC(=O)C(=C(C)C)CC2C(C)(O)CCC12O (configuration not stated)	inactive	inactive		
COC1=CC(=O)O/C1=C(/OC)[C@@H]1O[C@H]1c1ccccc1	23.1 µM (active)	10.3 µM (active)		
C[C@@H](OC(=O)/C=C/c1ccc(O)cc1)C1=C[C@]2(C=C[C@@H]3C(C(=O)O)=CO[C@@H](O[C@@H]4O[C@H](CO[C@@H]5O[C@H](CO)[C@@H](O)[C@H](O)[C@H]5O)[C@@H](O)[C@H](O)[C@H]4O)[C@@H]32)OC1=O	inactive	inactive		
CC(=O)N[C@H]1CCN(c2ccc(C3=NOC(CN[S+](=O)([O-])C(C)C)C3)cc2F)C1 (some centres not stated)	inactive	13 µM (active)		
CC(=O)OC[C@@]12C(=O)C[C@@H](C)[C@]3(C[C@@H](c4ccoc4)O[C@H]3OC(C)=O)[C@H]1CCC[C@]21CO1	inactive	inactive		
CCN1CCN(Cc2ccc(NC(=O)c3ccc(C)c(Oc4ccnc5[nH]ccc45)c3)cc2C(F)(F)F)CC1	0.0255 µM (active)	0.0718 µM (active)		
C[C@]12C[C@@H](O)[C@@H]3C[C@@]1(O[C@@H]1O[C@H](CO)[C@@H](O)[C@H](O)[C@H]1O)[C@]3(COC(=O)c1ccccc1)C(=O)O2	inactive	inactive		
COC(=O)C1=COC(OC2OC(CO)C(O)C(O)C2O)C2C(C)C(OC(=O)/C=C/c3ccc(O)cc3)C(O)C12 (configuration not stated)	inactive	inactive		
CC1=CC(=O)C[C@H]2[C@@H]1CC[C@@H](C)[C@]21CO[C@H](c2ccoc2)C1=O	inactive	inactive		
CC(=O)N[C@@H](CC(C)C)C(=O)N[C@@H](CCC(=O)O)C(=O)N[C@@H](CCC(=O)O)C(=O)N[C@@H](CC(=O)O)C(=O)Nc1ccc2c(C(F)(F)F)cc(=O)oc2c1	inactive	inactive		
CC1C(=O)OCC2=CCN3CCC(OC(=O)C(C)(O)C1(C)O)C23 (configuration not stated)	inactive	inactive		
CCOC(=O)C(CCc1ccccc1)NC1CSC(c2cccs2)CN(CC(=O)O)C1=O (configuration not stated)	25.9 µM (active)	6.51 µM (active)		
CC1=C(C(=O)O)/C(=C\CO[C@@H]2O[C@H](CO)[C@@H](O)[C@H](O)[C@H]2O)C(OC(=O)/C=C\c2ccc(O)cc2)C1 (some centres not stated)	inactive	inactive		
C=C[C@@]1(C)CC(=O)C2[C@](C)(O1)[C@@H](OC(C)=O)[C@@H](O)[C@H]1C(C)(C)CCC[C@]21C (some centres not stated)			97.8% [at 9.25 µM]	89.7% [at 9.25 µM]
